Source: PubChem BioAssay
The list is not random: actives were taken first. Their share in the collection is about 2%.
KDM4E inh: blocks human JMJD2E demethylase activity. B2RXH2. JMJD2E catalytic domain, FDH-coupled NADH fluorescence (FDH is formaldehyde dehydrogenase). Potency, µM (titrated, usually from 57.1 µM), usual class: inhibitors. 230,000 tested, 1.6% active. AID 2147; active = well fitted inhibition curve with a large enough effect, not every such curve was filed as active; inconclusive = small, poorly fitted or top-dose-only effect, or another doubt; inactive = no such curve, though single readings can be large or run the other way; also: nearly all actives have a fitted effect of over 50% in size
TRb SRC2 PPI: disrupts binding of human TR beta to SRC2. Potency, µM (doses to about 106 µM), most hits filed as inhibitors. TRbeta-SRC2 peptide binding, fluorescence polarization; receptor liganded with 1 µM T3. AID 1469. 280,000 tested, 0.065% active. P10828; active = well fitted curve in the direction sought with a large enough effect; inconclusive = small, poorly fitted or top-dose-only effect, or another doubt; inactive = no such curve, though single readings can be large; an effect the other way counts as inactive or inconclusive; also: nearly all actives have a fitted effect of over 50% in size
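A fluorescence polarization screen tested compounds at multiple concentrations against complex formation between 0.6 uM TRb ligand-binding domain and 20 nM Texas Red SRC2 peptide, with 1 uM T3 present; readout after 5 hr.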
HttQ103 aggreg: reduces HttQ103-GFP aggregates in PC12 cells; PC12 HttQ103-GFP aggregates, Acumen cytometry, 40 h; Potency, µM (titrated, usually from 46.1 µM), usual class: inhibitors; 220,000 tested, 1.1% active; AID 1688; active = well fitted curve in the direction sought with a large enough effect; inconclusive = small, poorly fitted or top-dose-only effect, or another doubt; inactive = no such curve, though single readings can be large; an effect the other way counts as inactive or inconclusive; also: nearly all actives have a fitted effect of over 60% in size
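Compounds (qHTS titration) were added to PC12 cells expressing an ecdysone-driven HTT exon 1 Q103–GFP fusion after induction with 100 nM tebufenozide. Aggregate formation was measured as GFP objects in cell lysates.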
TR SRC2 fluor cs: alters Texas Red total fluorescence, flagging assay interference | AID 1479 | TRb/SRC2 Texas Red total fluorescence interference | Potency, µM (series often up to 106 µM) | 280,000 tested, 0.29% active; active = well fitted curve in either direction with a large enough effect; inconclusive = small, poorly fitted or top-dose-only effect
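Human TRb ligand-binding domain at 0.6 uM with 20 nM Texas Red SRC2 peptide in Tris buffer containing 1 uM T3 and 5% DMSO, incubated with compound 5 h at ambient temperature. Total fluorescence (555/632 nm) calculated as parallel + 2 × perpendicular.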
HTT ATP protect: protects HTT-Q103 PC12 cells, measured by ATP; 230,000 tested, 0.14% active; Potency, µM (highest dose often 56.4 µM), hits mostly activators; PC12 HTT-Q103 induced, cytoprotection, ATP luminescence, 40 h; active = well fitted curve in the direction sought with a large enough effect; inconclusive = small, poorly fitted or top-dose-only effect, or another doubt; inactive = no such curve, though single readings can be large; an effect the other way counts as inactive or inconclusive; also: nearly all actives have a fitted effect of over 45% in size
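Stable PC12 Q103-GFP cells in serum-supplemented, phenol red-free DMEM; induction by tebufenozide at 100 nM final; compound dose series; cell viability quantified luminescently from ATP.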
FBPA coupling cs: inhibits coupling enzyme system, counter-screen for aldolase hits; AID 2472; coupling enzyme system counterscreen, AmpLite Red fluorescence; 290,000 tested, 0.67% active; activity change, negative = inhibition, % at 58.2 µM, hits read low; in the data active = activity change below about -30%
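Final compound at 57.5 uM, incubated 10 min at RT with coupling enzyme reagent (glyceraldehyde-3-phosphate), then 20 min with substrate and AmpLite Red detection. Fluorescence read at 525/598 nm; tests interference with the coupling assay, not aldolase inhibition.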
CASP1 redox cat: inhibits human caspase-1 in catalase buffer, redox counter-screen; caspase-1 Ac-WEHD-AFC fluorescence rate, catalase buffer; AID 888; shares compounds with FBPA coupling cs; Potency, µM (series often up to 57.5 µM), actives largely listed as inhibitors; 30 tested, under 10 active
Target sequence (P29466 120-297 limits assumed): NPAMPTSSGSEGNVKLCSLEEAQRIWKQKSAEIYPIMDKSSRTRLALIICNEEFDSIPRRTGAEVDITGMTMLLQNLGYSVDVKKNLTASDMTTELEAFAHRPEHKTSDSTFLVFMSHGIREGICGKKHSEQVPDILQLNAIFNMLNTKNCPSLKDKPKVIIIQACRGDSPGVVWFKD
Target sequence (P29466 317-404 limits assumed): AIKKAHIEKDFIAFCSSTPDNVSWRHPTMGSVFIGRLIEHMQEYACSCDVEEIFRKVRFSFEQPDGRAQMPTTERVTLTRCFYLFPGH
Casp1 confirm: confirmation of allosteric or competitive inhibitors of human caspase-1; AID 896; Potency, µM (highest dose often 57.5 µM), usual class: inhibitors; 60 tested, 20% active; shares compounds with FBPA coupling cs; purified caspase-1, fluorogenic substrate cleavage
Casp7 confirm: blocks human caspase-7 activity in concentration-response; shares compounds with FBPA coupling cs; recombinant caspase-7, fluorogenic substrate cleavage; Potency, µM (top dose mostly 57.5 µM), most hits filed as inhibitors; 60 tested, under 10 active; AID 897; active = well fitted inhibition curve with a large enough effect in the main read-out, with a control signal flat, not every such curve was filed as active; inconclusive = small, poorly fitted or top-dose-only effect, or a change in a side signal; inactive = no such curve, though single readings can be large or run the other way
Target sequence (P55210 24-198 limits assumed): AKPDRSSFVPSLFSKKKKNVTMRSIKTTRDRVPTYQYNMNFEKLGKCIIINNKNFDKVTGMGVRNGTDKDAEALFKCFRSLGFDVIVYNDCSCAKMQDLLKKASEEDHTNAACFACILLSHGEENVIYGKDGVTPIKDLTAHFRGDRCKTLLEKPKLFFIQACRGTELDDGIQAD
Target sequence (P55210 207-303 limits assumed): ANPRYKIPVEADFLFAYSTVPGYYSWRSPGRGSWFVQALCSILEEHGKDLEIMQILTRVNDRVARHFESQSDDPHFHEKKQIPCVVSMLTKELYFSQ
CASP7 redox cys: caspase-7 inhibition with cysteine present; shares compounds with FBPA coupling cs; 60 tested, under 10 active; Potency, µM (series often up to 57.5 µM), actives largely listed as inhibitors; caspase-7 enzyme with cysteine, fluorogenic substrate, redox counterscreen; AID 908
CASP7 redox cat: counter-screen for redox active caspase-7 inhibitors: catalase buffer. shares compounds with FBPA coupling cs. Caspase-7 Ac-DEVD-AFC fluorescence rate, catalase buffer. Potency, µM (titrated, usually from 57.5 µM), hits mostly inhibitors. 30 tested, under 10 active. AID 909
CASP1 redox cys: inhibits caspase-1 in cysteine buffer, redox counter-screen; shares compounds with FBPA coupling cs; 60 tested, under 10 active; AID 929; recombinant caspase-1, fluorogenic substrate, cysteine buffer; Potency, µM (titrated, usually from 57.5 µM), actives largely listed as inhibitors
Large screens that a line does not name were inactive (follow-up assays come after a bar, where shown); ! = not active in a repeat; [ ] = dose if it differs, or a comment. Unless noted, calls follow the shape of the dose curve; as a rule, active = well fitted inhibition curve with a large enough effect in the main read-out, with a control signal flat; inconclusive = small, poorly fitted or top-dose-only effect, or a change in a side signal; inactive = no such curve, though single readings can be large or run the other way.

O=C(Nc1ccc2cn[nH]c2c1)c1c(Cl)cccc1Cl	none
O=c1c(-c2cc(F)cc(F)c2)nc2cnc(N3CCOCC3)nc2n1Cc1ccc(F)cc1	none (no result: KDM4E inh, TRb SRC2 PPI, HttQ103 aggreg, TR SRC2 fluor cs)
COc1cc2c(C=O)c3c4c(cc(OC)c(OC)c4c2cc1OC)CCN3C	KDM4E inh inconclusive, FBPA coupling cs -34 (no result: HttQ103 aggreg) | Casp1 confirm 13µM | Casp7 confirm inconclusive | CASP7 redox cys inactive | CASP1 redox cys inconclusive
O=C(/C=C/c1ccc(O)c(O)c1)O[C@@H]1C[C@@](O)(C(=O)O)C[C@H](O)[C@@H]1O	KDM4E inh inconclusive (no result: HttQ103 aggreg)
CC1=NN(c2ccc(F)cc2)C(=O)C1C(c1cccc(O)c1)c1c(C)[nH]n(-c2ccc(F)cc2)c1=O (centres undefined)	TRb SRC2 PPI inconclusive
COc1ccc(Cn2c(=O)c3oc4ccccc4c3n(Cc3ccc(F)cc3)c2=O)cc1	none (no result: KDM4E inh, HttQ103 aggreg, HTT ATP protect, FBPA coupling cs)
O=C1C(SCCO)=C(SCCO)C(=O)c2ccccc21	KDM4E inh inconclusive, TRb SRC2 PPI inconclusive, TR SRC2 fluor cs 14µM![quencher], FBPA coupling cs -56 (no result: HttQ103 aggreg) | Casp1 confirm inactive | Casp7 confirm inactive | CASP7 redox cys inactive | CASP1 redox cys inactive
O=C(Nc1ccc2c(c1)nc1n2CCN(Cc2ccccc2)C1)c1cccs1	KDM4E inh inconclusive, HttQ103 aggreg inconclusive
CCCN1C/C(=C/c2cccc([N+](=O)[O-])c2)C(=O)/C(=C/c2cccc([N+](=O)[O-])c2)C1	none
CCCCCCCCCCCCCCN	none (no result: KDM4E inh, HttQ103 aggreg, HTT ATP protect, FBPA coupling cs)
O=C(c1ccccc1)N1CCCc2ccccc21	none
O=C(/C=C/c1ccc(O)c(O)c1)OC(Cc1ccc(O)c(O)c1)C(=O)O (centres undefined)	KDM4E inh 4µM, HTT ATP protect inconclusive (no result: HttQ103 aggreg)
O=C(/C=C/c1ccc(O)c(O)c1)c1ccccc1O	KDM4E inh 25.1µM
Cc1ccc(NC(=O)Cc2nn(C)c(=O)c3ccccc23)cc1F	HttQ103 aggreg 3.5µM
CC(=O)[C@@H]1[C@@H]2C(=O)N(c3ccc(F)c(Cl)c3)C(=O)[C@@H]2C2c3ccccc3C=CN21 (some centres undefined)	KDM4E inh inconclusive | CASP1 redox cat inconclusive | Casp1 confirm inactive | Casp7 confirm inactive | CASP7 redox cys inactive | CASP7 redox cat inactive | CASP1 redox cys inconclusive
Cc1nc(N/N=C/c2ccccn2)sc1C	KDM4E inh 12.6µM, HttQ103 aggreg inconclusive
CCN(CC)c1ccc(/C=N/Nc2cccc(C)c2)c(O)c1	KDM4E inh inconclusive
COc1ccc(-n2c(N)c(C(=O)NCC3CCCO3)c3nc4ccccc4nc32)c(OC)c1 (centres undefined)	KDM4E inh inconclusive, TRb SRC2 PPI inconclusive, FBPA coupling cs -30
COc1ccc(C(=O)O/N=C/c2c(C(F)(F)F)nn(C)c2SCc2ccccc2Cl)cc1	HttQ103 aggreg 10µM
Cc1sc2nc(C3CC3)nc(SCC(=O)N3CCc4ccccc4C3)c2c1C	KDM4E inh inconclusive, HttQ103 aggreg 7.08µM
O=C(/C=C/c1ccoc1)c1ccccc1O	none (no result: HTT ATP protect)
COC(=O)c1cn(NC(=O)c2cnccn2)c(=O)c2ccccc12	KDM4E inh inconclusive, HttQ103 aggreg 8.9µM
